In PubChem BioAssay one finds growth inhibition, inhibition and outcome data, which are given here for 20 compounds.

A word on the inhibition: it is the change of the read-out against control, counted positive when it falls.

A number with no mark means an inactive call. For some of these results: Results with a measured potency or affinity are listed apart. The source made the active and inactive calls. Unless noted, how the calls were made is not given here.

A short description of test [1]: antimalarial activity against Dd2 strain (AID 2302;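 active means growth inhibition above 50% at the single 2 µM test dose, taken to imply half-maximal potency below 2 µM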;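 further: 0% = DMSO untreated growth and 100% = chloroquine plus artemisinin killed control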). As to conditions: P. falciparum Dd2 in RBCs, LDH growth readout, 72 h; at 2 µM; hits give high values.
A short description of test [2]: HepG2 cytotoxicity, primary screen, cytotoxicity control for P. falciparum antimalarial project, cell-based, ATP luminescence (AID 2303;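 active means inhibition above 50%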;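 further: 0% = DMSO wells and 100% = digitonin-killed cells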). As to conditions: HepG2 viability, 24-48 h, at 10 µM, hits give high values.
Test [3] has as its target L-lactate dehydrogenase (Plasmodium falciparum (isolate CDC / Honduras)) (UniProt Q27743). As to the kind of experiment: PfLDH activity inhibition – cell lysate, 3D7 strain, counter-screen for P. falciparum growth inhibition project (AID 2304).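 Further: 0% = vehicle and 100% = reference inhibitor.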 As to conditions: P. falciparum 3D7 crude extract, LDH APAD/NBT absorbance; at 2 µM; hits give high values. (Counterscreens check selectivity or assay interference.)

Test [4] is described as follows: inhibition of 3D7 malaria parasite growth – strain 3D7 (AID 2306).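 Further: 0% = DMSO wells and 100% = chloroquine plus artemisinin control wells.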 As to conditions: P. falciparum 3D7 erythrocytic growth, LDH absorbance, 72 h; at 2 µM; hits give high values.
Test [5] addresses Calcium-dependent protein kinase 1 (Plasmodium falciparum (isolate 3D7)) (UniProt P62344). As to the kind of experiment: PfCDPK1 kinase inhibitors, biochemical, TCAMS library (AID 1159585; cut-off not given, nearly all actives have IC50 up to about 0.98 µM;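 further: inhibitors leave more ATP so luminescence rises with inhibition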). As to conditions: recombinant PfCDPK1, Kinase-Glo ATP depletion luminescence.
Test [6] deals with Plasmodium falciparum protein kinase 6 (PK6, PF3D7_1337100) (UniProt Q8IDW1). Briefly: PfPK6 kinase inhibitors, biochemical, TCAMS library (AID 1159586). As to conditions: recombinant PfPK6, Kinase-Glo ATP depletion luminescence. A general note: Kinase-Glo reads ATP consumption through a luciferase reaction.
Chain of Plasmodium falciparum protein kinase 6 (PK6, PF3D7_1337100) (Q8IDW1 1-305): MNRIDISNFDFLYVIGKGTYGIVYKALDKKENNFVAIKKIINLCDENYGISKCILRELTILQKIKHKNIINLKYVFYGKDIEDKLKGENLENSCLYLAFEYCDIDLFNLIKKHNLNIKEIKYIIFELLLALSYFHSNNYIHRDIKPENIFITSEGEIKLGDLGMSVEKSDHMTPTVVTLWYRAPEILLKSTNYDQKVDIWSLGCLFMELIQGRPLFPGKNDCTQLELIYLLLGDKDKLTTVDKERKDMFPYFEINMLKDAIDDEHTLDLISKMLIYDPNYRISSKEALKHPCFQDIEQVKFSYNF
Test [7] addresses Protein kinase 7 (PK7), Plasmodium falciparum 3D7 (PF3D7_0213400) (UniProt Q7YTF7). Briefly: inhibition of Plasmodium PK7 catalytic activity – biochemical, TCAMS antimalarial set, Kinase-Glo luminescence (AID 1159587). As to conditions: recombinant PfPK7, Kinase-Glo ATP depletion luminescence.
For test [8], the target named is Calcium-dependent protein kinase 4 (Plasmodium falciparum (isolate 3D7)) (UniProt Q8IBS5). Briefly: PfCDPK4 kinase inhibitors, biochemical, TCAMS library (AID 1159588; cut-off not given, nearly all actives have IC50 up to about 0.91 µM). As to conditions: recombinant PfCDPK4, Kinase-Glo ATP depletion luminescence.
Chain of Calcium-dependent protein kinase 4 (Plasmodium falciparum (isolate 3D7)) (Q8IBS5 whole entry, looked up): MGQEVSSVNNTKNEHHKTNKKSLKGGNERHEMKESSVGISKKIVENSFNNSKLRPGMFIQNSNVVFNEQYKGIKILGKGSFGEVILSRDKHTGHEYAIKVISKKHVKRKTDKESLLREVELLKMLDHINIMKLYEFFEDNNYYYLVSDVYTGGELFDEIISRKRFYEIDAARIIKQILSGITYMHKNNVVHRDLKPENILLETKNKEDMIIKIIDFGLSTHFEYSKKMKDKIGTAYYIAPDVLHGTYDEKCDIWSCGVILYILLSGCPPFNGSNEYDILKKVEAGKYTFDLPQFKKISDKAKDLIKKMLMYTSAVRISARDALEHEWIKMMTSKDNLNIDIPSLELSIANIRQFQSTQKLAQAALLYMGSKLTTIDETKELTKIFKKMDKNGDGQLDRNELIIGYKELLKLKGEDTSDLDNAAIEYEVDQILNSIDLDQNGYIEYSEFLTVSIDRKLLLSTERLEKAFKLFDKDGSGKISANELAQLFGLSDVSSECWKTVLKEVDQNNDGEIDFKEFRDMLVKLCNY

Chain of L-lactate dehydrogenase (Plasmodium falciparum (isolate CDC / Honduras)) (Q27743 whole entry, looked up): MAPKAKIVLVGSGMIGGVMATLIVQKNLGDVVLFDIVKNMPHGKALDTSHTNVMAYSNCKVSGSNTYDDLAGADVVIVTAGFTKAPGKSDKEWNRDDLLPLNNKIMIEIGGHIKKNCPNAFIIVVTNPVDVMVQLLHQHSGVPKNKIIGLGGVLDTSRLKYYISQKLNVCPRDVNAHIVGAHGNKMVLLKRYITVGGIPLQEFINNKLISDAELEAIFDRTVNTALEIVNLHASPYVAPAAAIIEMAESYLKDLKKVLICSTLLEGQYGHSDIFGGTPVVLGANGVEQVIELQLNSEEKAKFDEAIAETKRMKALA
Chain of Protein kinase 7 (PK7), Plasmodium falciparum 3D7 (PF3D7_0213400) (Q7YTF7 1-343): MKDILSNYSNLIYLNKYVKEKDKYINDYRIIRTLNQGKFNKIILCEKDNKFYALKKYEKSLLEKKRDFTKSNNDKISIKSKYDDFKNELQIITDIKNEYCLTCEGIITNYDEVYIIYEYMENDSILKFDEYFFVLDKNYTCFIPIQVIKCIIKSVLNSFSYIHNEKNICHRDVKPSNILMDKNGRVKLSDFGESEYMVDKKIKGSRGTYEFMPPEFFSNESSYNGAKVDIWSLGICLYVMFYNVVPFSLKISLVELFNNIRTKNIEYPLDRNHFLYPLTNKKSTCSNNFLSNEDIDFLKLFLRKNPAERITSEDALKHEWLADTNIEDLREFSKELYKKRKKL
Chain of Calcium-dependent protein kinase 1 (Plasmodium falciparum (isolate 3D7)) (P62344 whole entry, looked up): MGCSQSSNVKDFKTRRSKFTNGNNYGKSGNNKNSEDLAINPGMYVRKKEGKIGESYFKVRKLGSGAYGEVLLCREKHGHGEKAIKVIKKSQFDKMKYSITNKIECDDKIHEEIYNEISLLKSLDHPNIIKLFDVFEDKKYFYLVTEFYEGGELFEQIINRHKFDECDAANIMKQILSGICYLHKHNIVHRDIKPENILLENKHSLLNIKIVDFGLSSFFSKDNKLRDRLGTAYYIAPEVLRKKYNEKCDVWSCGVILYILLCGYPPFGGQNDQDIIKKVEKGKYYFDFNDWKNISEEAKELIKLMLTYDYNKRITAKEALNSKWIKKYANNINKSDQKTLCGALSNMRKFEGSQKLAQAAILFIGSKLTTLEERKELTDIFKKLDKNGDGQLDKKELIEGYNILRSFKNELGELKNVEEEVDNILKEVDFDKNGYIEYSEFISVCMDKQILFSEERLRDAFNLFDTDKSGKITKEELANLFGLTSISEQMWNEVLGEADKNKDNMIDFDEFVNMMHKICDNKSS

On to `c1ccc(Oc2ccc(Nc3nc(NCCc4cnc[nH]4)nc(NC4CCCC4)n3)cc2)cc1`, for which the growth inhibition was 23% in test [1] and 97% (active) in test [4]. For the same compound, the results for the inhibition in test [2] and in test [3] were -5% and 6%, respectively. The result in test [5], in test [6], in test [7] and in test [8] was inactive.
As for `O=C(Nc1cccc(-c2ccc(-c3nc4ccc(C(F)(F)F)cc4[nH]3)s2)c1)c1cccnc1`, the growth inhibition was 99% (active) in test [1] and 101% (active) in test [4]. The inhibition in test [2] is 74% (active); in test [3], -3%. Moreover, the outcome in test [5], in test [6], in test [7] and in test [8] was inactive.
For `CN1CCN(CCCN(Cc2cccc(-c3ccc(CNCc4ccc5c(c4)OCO5)cc3)c2)C(=O)CCC2CCCC2)CC1`, the growth inhibition in test [1] was 84% (active); in test [4] it was 98% (active). Besides, the inhibition in test [2] was 91% (active); in test [3], -6%. Moreover, the outcome in test [5], in test [6], in test [7] and in test [8] was inactive.
Regarding `N#Cc1ccc2nc(-c3ccccc3)[nH]c2c1`, the growth inhibition is 1% in test [1] and 95% (active) in test [4]. The inhibition in test [2] is 7%; in test [3] it was -1%. Further, the result in test [5], in test [6], in test [7] and in test [8] was inactive.
`CCN(CC)CCCN(Cc1ccc(-c2ccc(C(F)(F)F)cc2)cc1)C(=O)Cn1c(SCc2cccc(F)c2F)cc(=O)c2ccccc21`: the growth inhibition in test [1] was 82% (active); in test [4] it was 87% (active). In addition, the inhibition was 45% in test [2] and 7% in test [3]. Besides, the result in test [5], in test [6], in test [7] and in test [8] was inactive.
For the compound `CCOc1ccc(C(=O)Nc2cc(Br)c3c(c2)CNCC3)cc1Br`, the values for the growth inhibition in test [1] and in test [4] were 21% and 96% (active), respectively. For the same compound, the figures for the inhibition in test [2] and in test [3] were 18% and 0%, respectively. Besides, the result in test [5], in test [6], in test [7] and in test [8] was inactive.
As for `CC(C)n1nc(C(=O)N2CCN(c3ccccc3)CC2)c2ccccc2c1=O`, the growth inhibition in test [1] is 3%; in test [4], 96% (active). Moreover, the inhibition in test [2] is 34%; in test [3], 0%. Besides, the result in test [5], in test [6], in test [7] and in test [8] was inactive.
Take `O=C(Nc1ccc(F)cc1)NC1CCN(c2ccnc3cc(Cl)ccc23)CC1`: the growth inhibition in test [1] is 57% (active); in test [4], 97% (active). For the same compound, the inhibition in test [2] was 10%; in test [3], 0%. Also, the result in test [5], in test [6], in test [7] and in test [8] was inactive.
For the compound `Clc1ccc(-c2cc(-c3csc(Nc4ccncc4)n3)on2)cc1`, the growth inhibition in test [1] is 99% (active); in test [4] it was 100% (active). In addition, the inhibition in test [2] is 1%; in test [3], 3%. For the same compound, the result in test [5], in test [6], in test [7] and in test [8] was inactive.
For the compound `CCN(CC)CCN(Cc1ccc(-c2ccc(C#N)cc2)cc1)C(=O)Cn1c(CCc2cccc(F)c2F)nc(=O)c2ccccc21`, the results for the growth inhibition in test [1] and in test [4] were 46% and 100% (active), respectively. The values for the inhibition in test [2] and in test [3] were 31% and -1%, respectively. Further, the result in test [5], in test [6], in test [7] and in test [8] was inactive.
Consider `CCOC(=O)c1cnc2cc(N3CCCC3)c(Cl)cc2c1OCC`, for which the growth inhibition in test [1] and in test [4] was 97% (active) in each case. Also, the inhibition in test [2] is 0%; in test [3] it was -2%. Also, the result in test [5], in test [6], in test [7] and in test [8] was inactive.
On to `CN(C)c1ccc(CN2CCC(CNC(=O)c3cc(-c4cccc(F)c4)cs3)C2)cc1` (stereo not given), for which the growth inhibition in test [1] is 13%; in test [4], 96% (active). The results for the inhibition in test [2] and in test [3] were 48% and 0%, respectively. The outcome in test [5], in test [6], in test [7] and in test [8] was inactive.
In the case of `Cc1ccc(O)c(-c2cc(C(=O)Nc3ccc(S(=O)(=O)N4CCCC(C)C4)cc3)[nH]n2)c1` (stereo not given), the growth inhibition was 97% (active) in test [1] and 96% (active) in test [4]. Further, the values for the inhibition in test [2] and in test [3] were 27% and -2%, respectively. Also, the result in test [5], in test [6], in test [7] and in test [8] was inactive.
Regarding `CN1CCN(CC(=O)Nc2cccc(-c3ccc(-c4nc5ccc(F)cc5[nH]4)cc3)c2)CC1`, the values for the growth inhibition in test [1] and in test [4] were 98% (active) and 101% (active), respectively. The inhibition in test [2] is 20%; in test [3], 6%. The outcome in test [5], in test [6], in test [7] and in test [8] was inactive.
With `CC(=O)Nc1ncc(C(=O)Nc2cccc(-c3cccc(-c4nc5ccc(C(F)(F)F)cc5[nH]4)c3)c2)s1`, the growth inhibition in test [1] is 99% (active); in test [4], 101% (active). In addition, the inhibition is 76% (active) in test [2] and 3% in test [3]. The outcome in test [5], in test [6], in test [7] and in test [8] was inactive.
`COc1ccc(-c2nccc(NC(N)=NCc3ccccc3)n2)cc1`: the values for the growth inhibition in test [1] and in test [4] were 21% and 83% (active), respectively. Besides, the inhibition is 27% in test [2] and 1% in test [3]. The outcome in test [5], in test [6], in test [7] and in test [8] was inactive.
For `O=C(C1CCN(c2nnnn2-c2ccccc2)CC1)N1CCc2ccccc2C1`, the growth inhibition in test [1] and in test [4] was 97% (active) in each case. The inhibition in test [2] is -7%; in test [3], -9%. Also, the outcome in test [5], in test [6], in test [7] and in test [8] was inactive.
As to `Cn1nccc1C(=O)NCCNCc1ccc(-c2ccc(-c3nc4ccc(C(F)(F)F)cc4[nH]3)s2)cc1`, the growth inhibition in test [1] is 99% (active); in test [4] it was 101% (active). Further, the inhibition in test [2] is 48%; in test [3], -5%. For the same compound, the outcome in test [5], in test [6], in test [7] and in test [8] was inactive.
As for `CCC(CC)n1c(COC)cc2c3c(N)nc(N)nc3ccc21`, the growth inhibition in test [1] was 0%; in test [4] it was 95% (active). Besides, the inhibition is 71% (active) in test [2] and -4% in test [3]. Moreover, the result in test [5], in test [6], in test [7] and in test [8] was inactive.
Consider `Cc1ccc2[nH]c(-c3ccc(C(=O)NC4CCN(Cc5ccccc5)CC4)cc3)nc2c1C`, for which the growth inhibition in test [1] is 46%; in test [4], 102% (active). Moreover, the figures for the inhibition in test [2] and in test [3] were 22% and -2%, respectively. Further, the outcome in test [5], in test [6], in test [7] and in test [8] was inactive.
